# Data taken from publication PMC7862700, “An all-to-all approach to the identification of sequence-specific readers for epigenetic DNA modifications on cytosine”.
# Tests used:
# Assay in all cases: DAPPL (digital affinity profiling via proximity ligation, sequencing); 10 mM Tris-HCl pH 7.5, 50 mM NaCl, 1 mM DTT, 4% glycerol, room temperature, 30 min; GST-TFs on glutathione beads, 16-mer random dsDNA library, 0.1% formaldehyde crosslink after washing; high values mean tight binding
# Settings in all cases: protein: recombinant; tags: N-terminal GST; dsDNA, one strand shown
# FLI1 = biological target: T1, FLI1 (Homo sapiens, UniProt Q01543 1-452)
# T1 sequence: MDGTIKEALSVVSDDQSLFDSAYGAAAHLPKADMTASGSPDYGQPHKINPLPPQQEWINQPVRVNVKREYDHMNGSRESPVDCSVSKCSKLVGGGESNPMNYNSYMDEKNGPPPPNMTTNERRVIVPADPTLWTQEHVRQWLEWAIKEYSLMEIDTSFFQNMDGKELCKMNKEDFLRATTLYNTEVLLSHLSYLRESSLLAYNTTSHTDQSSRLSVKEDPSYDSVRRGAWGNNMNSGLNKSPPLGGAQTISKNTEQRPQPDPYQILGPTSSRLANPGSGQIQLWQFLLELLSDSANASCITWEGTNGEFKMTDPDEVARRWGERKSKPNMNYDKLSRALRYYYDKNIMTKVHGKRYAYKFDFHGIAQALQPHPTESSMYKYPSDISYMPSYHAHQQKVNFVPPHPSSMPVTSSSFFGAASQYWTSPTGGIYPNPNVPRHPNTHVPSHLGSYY
# In short: (§1)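 Binding signal is given per hexamer as its read frequency for a factor divided by its frequency in the tag-only sample. GST-fused human transcription factors were expressed in yeast, captured on glutathione beads, barcoded with DNA and pooled with that sample, then incubated with 200 nmole of a 16-mer random double-stranded DNA library in Tris/NaCl/DTT/glycerol buffer for 30 min at room temperature. The pools were then washed, crosslinked, proximity-ligated, amplified by PCR and sequenced on an Illumina NextSeq500.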
# ELK1 = biological target: T2, ELK1 (Homo sapiens, UniProt P19419 1-428)
# T2 sequence: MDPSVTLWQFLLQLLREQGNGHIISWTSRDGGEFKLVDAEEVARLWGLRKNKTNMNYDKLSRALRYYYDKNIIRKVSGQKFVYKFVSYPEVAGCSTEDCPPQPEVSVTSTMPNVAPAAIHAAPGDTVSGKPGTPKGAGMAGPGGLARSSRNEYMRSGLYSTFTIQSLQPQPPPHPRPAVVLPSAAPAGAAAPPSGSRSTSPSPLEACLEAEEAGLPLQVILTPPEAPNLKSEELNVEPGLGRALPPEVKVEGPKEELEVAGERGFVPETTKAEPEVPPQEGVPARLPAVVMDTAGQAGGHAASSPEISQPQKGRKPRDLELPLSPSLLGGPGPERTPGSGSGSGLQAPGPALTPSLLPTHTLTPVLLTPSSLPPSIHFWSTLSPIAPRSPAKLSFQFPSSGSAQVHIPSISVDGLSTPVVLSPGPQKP
# In short: as §1
# GABPA = biological target: T3, GABPA (Homo sapiens, UniProt Q06546 1-454)
# T3 sequence: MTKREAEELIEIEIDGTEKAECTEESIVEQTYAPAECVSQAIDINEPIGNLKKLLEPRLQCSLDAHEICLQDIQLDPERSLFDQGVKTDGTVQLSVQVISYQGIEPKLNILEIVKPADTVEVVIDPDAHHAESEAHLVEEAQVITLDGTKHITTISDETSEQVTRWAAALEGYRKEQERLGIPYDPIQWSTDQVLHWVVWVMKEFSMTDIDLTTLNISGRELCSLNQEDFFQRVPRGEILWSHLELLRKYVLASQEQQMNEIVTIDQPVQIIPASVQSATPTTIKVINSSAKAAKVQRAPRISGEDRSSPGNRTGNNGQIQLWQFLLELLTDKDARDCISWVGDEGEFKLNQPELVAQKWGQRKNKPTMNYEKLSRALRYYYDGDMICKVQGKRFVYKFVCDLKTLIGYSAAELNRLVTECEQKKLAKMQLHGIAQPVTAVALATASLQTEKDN
# In short: as §1
# ERG = biological target: T4, ERG (Homo sapiens, UniProt P11308 1-479)
# T4 sequence: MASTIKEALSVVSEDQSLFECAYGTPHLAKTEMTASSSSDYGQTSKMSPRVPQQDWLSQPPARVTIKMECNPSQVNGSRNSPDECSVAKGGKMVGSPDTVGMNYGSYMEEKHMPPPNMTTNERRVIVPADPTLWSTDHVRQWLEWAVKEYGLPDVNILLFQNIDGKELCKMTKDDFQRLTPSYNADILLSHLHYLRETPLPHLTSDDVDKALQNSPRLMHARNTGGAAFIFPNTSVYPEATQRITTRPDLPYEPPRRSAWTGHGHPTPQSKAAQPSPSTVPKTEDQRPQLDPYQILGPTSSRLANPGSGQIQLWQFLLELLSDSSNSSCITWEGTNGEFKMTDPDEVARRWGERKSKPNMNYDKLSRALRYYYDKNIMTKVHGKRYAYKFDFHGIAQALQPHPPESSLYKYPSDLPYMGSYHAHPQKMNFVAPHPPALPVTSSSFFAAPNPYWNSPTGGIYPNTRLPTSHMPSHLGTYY
# In short: as §1
# ELF1 = ELF1 (Homo sapiens, UniProt P32519 1-619)
# In short: as §1
# EHF = biological target: T5, EHF (Homo sapiens, UniProt Q9NZC4 1-300)
# T5 sequence: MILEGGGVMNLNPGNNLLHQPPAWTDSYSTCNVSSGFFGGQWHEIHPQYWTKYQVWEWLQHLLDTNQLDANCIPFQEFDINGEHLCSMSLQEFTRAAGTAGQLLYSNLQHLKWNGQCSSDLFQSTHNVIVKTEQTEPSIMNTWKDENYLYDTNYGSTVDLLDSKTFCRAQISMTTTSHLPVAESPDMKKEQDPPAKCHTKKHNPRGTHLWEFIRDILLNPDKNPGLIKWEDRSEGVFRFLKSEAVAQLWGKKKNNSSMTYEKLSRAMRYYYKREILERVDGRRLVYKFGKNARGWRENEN
# In short: as §1
# SPI1 = SPI1 (Homo sapiens, UniProt P17947 1-270)
# In short: as §1
# SPIB = SPIB (Homo sapiens, UniProt Q01892 1-262)
# In short: as §1
# ELK3 = biological target: T6, ELK3 (Homo sapiens, UniProt P41970 1-407)
# T6 sequence: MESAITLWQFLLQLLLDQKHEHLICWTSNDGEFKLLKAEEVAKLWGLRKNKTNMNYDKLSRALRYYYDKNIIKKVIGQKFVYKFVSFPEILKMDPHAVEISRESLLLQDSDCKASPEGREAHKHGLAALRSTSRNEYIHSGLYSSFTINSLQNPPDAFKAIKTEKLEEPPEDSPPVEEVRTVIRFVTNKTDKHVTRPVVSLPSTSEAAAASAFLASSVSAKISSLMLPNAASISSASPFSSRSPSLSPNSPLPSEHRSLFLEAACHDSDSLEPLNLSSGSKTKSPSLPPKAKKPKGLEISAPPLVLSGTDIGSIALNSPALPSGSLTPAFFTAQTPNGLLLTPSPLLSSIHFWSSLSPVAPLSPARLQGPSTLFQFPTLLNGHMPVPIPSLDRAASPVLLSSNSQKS
# In short: as §1
# Chain of ELF1 (P32519 whole entry): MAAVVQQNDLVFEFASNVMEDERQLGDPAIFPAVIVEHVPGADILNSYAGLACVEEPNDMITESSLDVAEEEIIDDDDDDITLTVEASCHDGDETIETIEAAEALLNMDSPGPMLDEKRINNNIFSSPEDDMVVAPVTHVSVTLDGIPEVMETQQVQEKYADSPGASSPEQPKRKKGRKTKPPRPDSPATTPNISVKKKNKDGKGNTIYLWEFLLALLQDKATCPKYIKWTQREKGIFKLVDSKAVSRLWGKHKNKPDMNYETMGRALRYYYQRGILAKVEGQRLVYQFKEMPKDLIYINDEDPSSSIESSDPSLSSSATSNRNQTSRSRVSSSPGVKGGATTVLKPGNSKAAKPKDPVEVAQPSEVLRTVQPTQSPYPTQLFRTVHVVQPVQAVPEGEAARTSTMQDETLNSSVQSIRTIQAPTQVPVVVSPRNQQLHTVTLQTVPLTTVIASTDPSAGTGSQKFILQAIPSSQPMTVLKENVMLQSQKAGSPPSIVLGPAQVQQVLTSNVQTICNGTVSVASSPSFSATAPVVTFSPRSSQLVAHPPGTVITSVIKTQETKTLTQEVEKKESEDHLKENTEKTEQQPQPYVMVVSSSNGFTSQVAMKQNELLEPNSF
# Chain of SPIB (Q01892 whole entry): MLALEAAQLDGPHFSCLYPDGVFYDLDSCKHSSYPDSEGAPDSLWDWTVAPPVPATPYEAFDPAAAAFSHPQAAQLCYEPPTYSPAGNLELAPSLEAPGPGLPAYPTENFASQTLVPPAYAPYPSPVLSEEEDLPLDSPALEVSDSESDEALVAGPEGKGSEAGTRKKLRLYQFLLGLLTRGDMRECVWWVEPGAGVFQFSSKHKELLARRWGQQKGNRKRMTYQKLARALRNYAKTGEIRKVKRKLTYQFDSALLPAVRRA
sequence,measurement,setting,value
TTCAGG,binding signal,FLI1,"1.2 fold enrichment (6-mer frequency, TF over GST control)"
same,binding signal,ELK1,"1.14 fold enrichment (6-mer frequency, TF over GST control)"
same,binding signal,GABPA,"1.15 fold enrichment (6-mer frequency, TF over GST control)"
same,binding signal,ERG,"1.12 fold enrichment (6-mer frequency, TF over GST control)"
same,binding signal,ELF1,"1.1 fold enrichment (6-mer frequency, TF over GST control)"
same,binding signal,EHF,"1.11 fold enrichment (6-mer frequency, TF over GST control)"
same,binding signal,SPI1,"1.22 fold enrichment (6-mer frequency, TF over GST control)"
same,binding signal,SPIB,"1.1 fold enrichment (6-mer frequency, TF over GST control)"
same,binding signal,ELK3,"1.09 fold enrichment (6-mer frequency, TF over GST control)"
